We go through 26 compounds from PubChem BioAssay.

This experiment has as its system Wnt5a (protein binding on small-molecule microarray). Briefly: small molecules binding Wnt5a protein – biophysical, small-molecule microarray, 635/667 nm fluorescence, primary screen (AID 1142).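 Note: fluorescence read at 667 nm with signal to noise per printed feature.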 The settings on record: 635 nm fluorescence, higher = more signal.
For the compound `CCN1C(=O)[C@H]2[C@H]3[C@H](O)[C@H](O)CC(=NOCC(C)C)[C@H]3CC[C@H]2C1=O`, the composite z-score is -0.0772. Take `COC(OC)[C@@H](C)[C@H](OC)[C@@H](C)[C@H](OC)c1ccccc1`: the composite z-score is 0.3. Take `COC(=O)[C@H](C)NC(=O)CCC1CC(OC(=O)NCc2ccc3c(c2)OCO3)CC2(CCCC(COC(=O)NCc3ccccc3)O2)O1` (stereo partly specified): the composite z-score was 0.298. As for `CO[C@@H](C1CCCCC1)[C@@H](C)[C@H](OCc1cccc(Br)c1)[C@@H](C)CO`, the composite z-score was -0.098. The compound `CC(C)CON=C1[C@H]2CCn3c(=O)n(C)c(=O)n3[C@H]2[C@H](O)[C@@H]2O[C@H]12` yielded a composite z-score of 0.0208. Consider `C[C@]12CCC3c4ccc(OCC5CO5)cc4CCC3C1CC[C@@H]2O` (stereo partly specified), for which the composite z-score was 0.201. The compound `CO[C@@H]1C=CCC(=O)N[C@@H](C)C(=O)OC[C@@H](OC)[C@H](C)C=CCC(=O)OC[C@H]1C` came in with a composite z-score of 0.552.

Compound `OC[C@H]1O[C@H](C#Cc2ccccc2)C=C[C@@H]1O` registered a composite z-score of 0.0146. `CC(C)[C@@H](OCc1ccccc1)[C@H](C)C=NO[C@H](C)c1cn([C@@H]2COC[C@H]2O)nn1` came in with a composite z-score of 0.31. The compound `CN1CCc2nc(-c3ccccc3)c(-c3ccccc3)cc2C1` displayed a composite z-score of 0.0321.

`O=C1[C@H]2[C@H]3[C@H](O)[C@H](O)CC(=NOC[C@@H](O)COCc4ccco4)[C@@H]3CC[C@H]2C(=O)N1Cc1ccc2c(c1)OCO2` gave a composite z-score of 0.0191. For `CCOC(=O)[C@H](CC(C)C)NC(=O)CCC1CC(OC(=O)NCc2ccc3c(c2)OCO3)CC2(CCCC(COC(=O)NCCc3ccccc3OC)O2)O1` (stereo partly specified), the composite z-score is 0.08. To `C[C@@H]1CC[C@H]2C(=O)OC(CN3C(=O)c4ccccc4C3=O)CN2[C@H]1c1ccc(Br)cc1` (stereo partly specified) belongs -0.0102; to `O=C1C=C[C@@H](O)[C@@H]2[C@@H]3C(=O)N(Cc4ccc5c(c4)OCO5)C(=O)[C@@H]3CC[C@@H]12`, 0.538.

`COC(=O)[C@H](C)NC(=O)CCC1CC(OC(=O)NCc2cccc3ccccc23)CC2(CCCC(COC(=O)NCCCN3CCCC3=O)O2)O1` (stereo partly specified) displayed a composite z-score of 0.205. In turn, `CO[C@@H]1COC(=O)[C@H](COCc2ccccc2)NC(=O)CC=C[C@@H](C)[C@H](OC)COC(=O)[C@@H](C)NC(=O)CC=C[C@H]1C` returned a composite z-score of -0.128. The compound `CON=C(C)CCN1CCCCc2nc(C)c(C)cc21` had a composite z-score of 0.0272. `C#CCCCON=C1[C@H]2CCn3c(=O)n(Cc4cc5c(cc4Cl)OCO5)c(=O)n3[C@H]2[C@H](O)[C@@H]2O[C@H]12` showed a composite z-score of 0.272. As for `C[C@H]1CC[C@H]2C(=O)N[C@H](Cc3ccccc3)C(=O)N2[C@@H]1c1ccccc1`, the composite z-score amounted to 0.132. The compound `CC(CCN1CCc2nc(-c3ccccc3)c(-c3ccccc3)cc2C1)=NO[C@H](C)c1cn([C@H](CO)Cc2ccccc2)nn1` gave a composite z-score of 0.136. The compound `C#CCCCON=C1C[C@@H](O)[C@@H](O)[C@@H]2[C@@H]3C(=O)N(C[C@@H]4CCCO4)C(=O)[C@@H]3CC[C@@H]12` returned a composite z-score of 0.195. On to `CCOC(=O)[C@H](CC(C)C)NC(=O)CCC1CC(OC(=O)NCc2ccc3c(c2)OCO3)CC2(CCCC(COC(=O)NCCOC)O2)O1` (stereo partly specified), for which the composite z-score is -0.0334. The value for `COc1ccc(OC[C@@H](CO)OC)cc1` was 0.131. To `COC(=O)[C@@H]1CC[C@H](C)[C@@H](c2ccc(C)cc2)N1C(=O)c1ccc(C=NOC[C@@H](O)[C@H]2O[C@@H]3OC(C)(C)O[C@@H]3[C@H]2O)cc1` belongs 0.0258. Turning to `CC(=O)OC[C@H]1O[C@H](CC=NO[C@@H](C)c2cn([C@H](CO)Cc3ccccc3)nn2)C=C[C@@H]1OC(C)=O`, the composite z-score is 0.0065. `COC(=O)[C@H](C)NC(=O)CCC1CC(OC(=O)NCc2ccc3c(c2)OCO3)CC2(CCCC(COC(=O)NCCC(C)C)O2)O1` (stereo partly specified) returned a composite z-score of 0.151.
